Screens from PubChem BioAssay.
EPAC1 antag: qHTS for Antagonist of cAMP-regulated guanine nucleotide exchange factor 3 (EPAC1): primary screen | EPAC1 GEF assay, Rap1b-BODIPY-GDP exchange fluorescence | Potency, µM (series often up to 115 µM), usual class: inhibitors | hit rate 0.14% among 360,000 | AID 720709, 2013; note: nearly all actives have a fitted effect of over 50% in size
EPAC2 antagonist: qHTS for Antagonist of cAMP-regulated guanine nucleotide exchange factor 2 (EPAC2): primary screen | Rap guanine nucleotide exchange factor 4 (Homo sapiens), Q8WZA2 | EPAC2 GEF exchange of Rap1B-BODIPY-GDP, fluorescence | Potency, µM (series often up to 114 µM), most hits filed as inhibitors | hit rate 0.18% among 360,000 | AID 720708, 2013; note: nearly all actives have a fitted effect of over 45% in size
EPAC2 agonist: qHTS for Agonist of cAMP-regulated guanine nucleotide exchange factor 4 (EPAC2): primary screen; Rap guanine nucleotide exchange factor 4 (Homo sapiens), Q8WZA2; EPAC2 activation, biochemical qHTS; response scale: 100% = 6.5 mM cAMP response; Potency, µM (highest dose often 154 µM), hits mostly activators; hit rate 0.079% among 360,000; AID 720711, 2013; note: nearly all actives have a fitted effect of over 50% in size
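Compounds were titrated in qHTS against a Rap1B-BODIPY-GDP (250 nM) complex with EPAC2 (100 nM) and GDP (50 uM). BODIPY-GDP release tracked at 480/540 nm over 30 min at room temperature, normalized to 6.5 mM cAMP.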
RGS4 inhibitor: Inhibitors of Regulator of G Protein Signaling (RGS) 4: qHTS | Regulator of G-protein signaling 4 (Homo sapiens), P49798 | Transcreener GDP fluorescence polarization, RGS4-accelerated GTP hydrolysis | Potency, µM (highest dose often 114 µM), actives largely listed as inhibitors | hit rate 0.039% among 390,000 | AID 504845, 2011; note: nearly all actives have a fitted effect of over 75% in size
Target sequence (P49798 whole entry, looked up): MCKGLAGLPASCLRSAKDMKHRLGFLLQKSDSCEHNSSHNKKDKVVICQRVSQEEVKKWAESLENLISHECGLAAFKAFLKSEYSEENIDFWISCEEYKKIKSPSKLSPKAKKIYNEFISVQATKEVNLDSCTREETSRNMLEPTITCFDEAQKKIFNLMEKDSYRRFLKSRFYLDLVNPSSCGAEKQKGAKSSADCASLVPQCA
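MLSMR compounds (23 nl, pin-transferred) preincubated 10 min at room temperature with a 500nM (2x) first reagent, then RGS4 at 900nM (2x) plus Transcreener GDP mix added; fluorescence polarization (620/688 nm) read before and after 90 min at 30 °C.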
EPAC1 ag: qHTS for Agonist of cAMP-regulated guanine nucleotide exchange factor 3 (EPAC1): primary screen; EPAC1 agonist qHTS, biochemical assay; response scale: 100% = response to 6.5 mM cAMP; Potency, µM (titrated, usually from 154 µM), usual class: activators; AID 720707, 2013; hit rate 0.073% among 360,000; note: nearly all actives have a fitted effect of over 60% in size
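Compounds were pinned as a concentration titration into mixtures of EPAC1 (100 nM), BODIPY-GDP-loaded Rap1B (250 nM) and GDP (50 uM). After 5 min at room temperature, fluorescence was followed for 30 min; activity was scaled to 6.5 mM cAMP.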
BRCA1 expr act: qHTS Assay to Identify Small Molecule Activators of BRCA1 Expression | hit rate 1.1% among 380,000 | MCF7-BRCA1-FFLuc reporter, luminescence, 48 h; response scale: scaled: vehicle 0%, 10 µM genistein 100% | Potency, µM (series often up to 46.1 µM), actives largely listed as activators | AID 624202, 2012; note: nearly all actives have a fitted effect of over 80% in size
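Activators of BRCA1 expression were detected as increased firefly luciferase luminescence in engineered MCF7 cells after 48 h compound incubation. Signals were scaled to genistein 10 microM as full activation.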
Hits are given with their value; n = inactive; u = inconclusive; x = not tested or not shown. In the library only some 1.3% were active in any assay of this set; here they are far more common. Calls come from the whole dose curve; as a rule, active = well fitted curve in the direction sought with a large enough effect; inconclusive = small, poorly fitted or top-dose-only effect, or another doubt; inactive = no such curve, though single readings can be large; an effect the other way counts as inactive or inconclusive.

SMILES	EPAC1 antag	EPAC2 antagonist	EPAC2 agonist	RGS4 inhibitor	EPAC1 ag	BRCA1 expr act
COc1ccc(Nc2cc(C(=O)NCCCN(C)Cc3ccccc3)c3ccccc3n2)c(OC)c1	x	x	x	n	x	x
C=CCn1c(=O)c2ccccc2n2c(SCC(=O)Nc3sc(C)c(CC)c3C(=O)OCC)nnc12	n	n	n	n	n	n
Cc1cccn2c(=O)c3cc(C#N)c(=NC(=O)c4ccccc4)n(Cc4ccco4)c3nc12	89.1µM	u	n	u	n	n
O=C(Cc1ccccc1Cl)Nc1ccc(S(=O)(=O)Nc2nccs2)cc1	n	1µM	n	n	n	n
O=C(Nc1ccc2nc(-c3ccco3)[nH]c2c1)c1cccs1	n	n	n	n	n	u
Cc1cc(C(=O)CN2C(=O)C(=O)N(CC(C)C)C2=O)c(C)n1C1CC1	n	n	n	n	n	3.2µM
Cc1cccc(C(=O)N=c2c(C#N)cc3c(=O)n4cccc(C)c4nc3n2Cc2ccco2)c1	50.1µM	n	n	u	n	n
O=C(N[C@H]1/C=C\[C@@H](O)CCCC1)OCc1ccccc1	n	n	n	n	n	4.5µM
O=C(Nc1ccc2c(c1)CCC2)c1cnccn1	n	n	n	n	n	3.5µM
O=C(Nc1ccc2[nH]ccc2c1)c1cccs1	n	n	n	n	n	3.16µM
Cc1ncc(CN2CCCC(C(=O)Nc3ccc(-c4cscn4)cc3)C2)cn1 (configuration not stated)	n	n	n	n	n	n
c1ccc(CSc2ccc(-c3ccco3)nn2)cc1	n	n	n	n	n	3.16µM
Cc1ccc(-c2nnc(-c3ccc4ccccc4c3)o2)cc1	n	n	n	n	n	4.47µM
O=C(Nc1ccc(Oc2ncnc3cc(Cl)ccc23)nc1)Nc1cccc(C(F)(F)F)c1	n	n	n	n	n	n
CCOc1ccc(N2CC(c3nc4ccccc4n3CCOc3ccccc3)CC2=O)cc1 (configuration not stated)	x	x	x	n	x	x
Cc1ccc(NC(=O)c2ccc(OC(=S)N3CCOCC3)cc2)cc1	n	n	n	n	n	n
O=C(CN1C(=O)C2C3C=CC(C3)C2C1=O)Nc1ccc2c(c1)OCCO2 (configuration not stated)	u	n	n	n	n	12.6µM
CC1CCC(NC(=O)C2COc3ccccc3O2)CC1 (configuration not stated)	n	n	n	n	n	10µM
CC(Sc1ccccn1)C(=O)Nc1ccccc1 (configuration not stated)	n	n	n	n	n	n
COc1ccc(C2OC(=O)CC2C(=O)NCc2ccc(Cl)cc2)cc1OC (configuration not stated)	n	n	n	n	n	8.91µM
N#C/C(C(=O)c1ccccc1)=C1/CCCCCN1	n	n	n	n	n	3.98µM
COc1cccc(-c2csc(NC(=O)Oc3ccccc3)n2)c1	n	n	n	n	n	10µM
C=CCNC(=S)NNC(=O)COc1ccc(Br)cc1	n	n	n	n	n	n
FC(F)(F)c1cccc(-c2cc3nc(NCCCn4ccnc4)ccn3n2)c1	n	n	n	x	n	n
COc1cccc(-c2nnc(-c3ccc4ccccc4c3)o2)c1	n	n	n	n	n	u
O=C(NCc1ccccc1)c1ccc2nc(-c3ccco3)c(-c3ccco3)nc2c1	31.6µM	n	n	u	n	n
Cc1nnc(SCC(=O)NC(=O)Nc2ccc3c(c2)OCCO3)n1N	n	n	n	n	n	10µM
CCCOc1cc(NCc2ccccc2)c2ncn(C(C)C)c2c1	n	u	n	n	n	n
O=c1cc(-c2ccccc2F)oc2ccccc12	n	n	n	n	n	13µM
